The values below come from PubChem BioAssay (Tox21).

Several values for one entry are separate records, joined by “and”; a condition that tells them apart may be missing. Identical values can stand only once. Inconclusive results are not listed. Entries that show only a call come without a potency. The source holds several records for some structures; these can differ, active in one and inactive in another. Activity calls are given as the source filed them. Calls follow the shape of the dose curve; as a rule, active = well fitted cell-killing curve with a large enough effect in the repeat runs; inconclusive = weak or mixed curves; inactive = no such curve, though single readings can be large or run the other way.
Potency is read from the fitted curve at half-maximal effect.

This test in a line: qHTS assay to identify small molecule agonists of the peroxisome proliferator-activated receptor delta (PPARd) signaling pathway - cell viability counter screen (AID 743211). Also: nearly all actives have a fitted effect of over 55% in size. The conditions noted are these: PPARd-bla HEK293H viability, CellTiter-Glo luminescence, 17 h; series mostly up to 62.6 µM. The text has this: U.S. Tox21 Program National Center for Advancing Translational Sciences [NCATS] NIH Chemical Genomics Center [NCGC] U.S. Environmental Protection Agency [EPA] National Institutes of Environmental Health Sciences [NIEHS] National Toxicology Program [NTP] U.S. Food and Drug Administration [FDA] Tox21 Assay Overview: The peroxisome proliferator-activated receptors (PPARs) are lipid-activated transcription factors of the nuclear receptor superfamily with three distinct subtypes namely PPAR alpha, PPAR delta (PPARd) and PPAR gamma. All these subtypes heterodimerizes with Retinoid X receptor (RXR) and have different physiological functions. […] To identify the compounds that activate PPAR-delta signaling, GeneBLAzer PPAR delta UAS-bla HEK293H cell line (Invitrogen, Carlsbad, CA, USA) containing a beta-lactamase reporter gene under the control of an Upstream Activator Sequence (UAS) was used to screen the Tox21 compound library. The cytotoxicity of the Tox21 compound library against the PPARd-bla cell line was tested in parallel by measuring the cell viability using CellTiter-Glo assay (Promega, Madison, WI) in the same wells.
Tox21 Assay Protocol Summary: PPARd-bla cells were dispensed at 3000 cells/6uL/well in 1536-well black wall/clear bottom plates using a Multidrop Combi (Thermo Fisher Scientific, Waltham, MA) dispenser. After the assay plates were incubated at 37 C and 5% CO2 for 5 h, 23 nL of compounds dissolved in DMSO, positive controls or DMSO only was transferred to the assay plate by a Pintool station (Kalypsys, San Diego, CA). The assay plates were incubated at 37C for 17 h. After 1 uL of LiveBLAzerTM B/G FRET substrate was added using a Bioraptr Flying Reagent Dispenser (FRD) workstation (Beckman Coulter, Indianapolis, IN, USA), the plates were incubated at room temperature for 2 h, and fluorescence intensity was measured by an Envision plate reader (PerkinElmer, Shelton, CT). For cell viability readout that measures cytotoxicity, 3 ul/well of CellTiter-Glo reagent was added into the assay plates using a Bioraptr FRD. After 30 min incubation at room temperature, the luminescence intensity in the plates was measured using a ViewLux plate reader (PerkinElmer).
(In general: qHTS replaces the single test concentration by a dilution series.)
In the case of `CC(C)(C)C(=O)CCl`, the Potency entry was “inactive”. With `CSc1nnc(C(C)(C)C)c(=O)n1N` the entry was “inactive”; with `c1ccc2c(c1)CCCC2`, “inactive”.

For `C=C(C)C(=O)OCC(CC)CCCC` (stereo not given), the Potency result is “inactive”. With `Cl/C=C/Cl` the entry was “inactive”.

For the compound `C[C@]12CC[C@H](O)CC1=CC[C@@H]1[C@@H]2CC[C@]2(C)C(=O)CC[C@@H]12`, the Potency entry was “inactive”. On to `CCOc1ccc(N)cc1`, for which the Potency result is “inactive”. For `CCCCC(CC)C(=O)Cl` (stereo not given), the Potency result is “inactive”.

As for `CC[N+](=O)[O-]`, the Potency entry is “inactive”. As for `ClC(Cl)c1ccccc1`, the Potency entry was “inactive”. With `CC(=O)C1CCOC1=O` (stereo not given) the entry was “inactive”; with `CN(C)NC(=O)CCC(=O)O`, “inactive”; with `Sc1ccccc1`, “inactive”. For the compound `COC(C)(C)CCCC(C)C/C=C/C(C)=C/C(=O)OC(C)C` (stereo not given), the Potency result was “inactive”.

Consider `O=C/C=C/c1ccccc1`, for which the Potency result was “inactive”. With `CNc1cnn(-c2cccc(C(F)(F)F)c2)c(=O)c1Cl` the entry was “inactive”; with `CC(C)c1cccc(C(C)C)c1O`, “inactive”. As to `Nc1nc(N)nc(NC2CC2)n1`, the Potency entry was “inactive”. Take `CNC(=O)O/N=C(\SC)C(=O)N(C)C`: the Potency entry was “inactive”. As for `CNCC(O)c1ccc(O)cc1` (stereo not given), the entry is “inactive”; as for `N#Cc1cccc(C#N)c1`, “inactive”; as for `C=CCN=C=S`, “inactive”. Take `CCCOC(=O)c1ccccc1C(=O)OCCC`: the Potency result is “inactive”. In the case of `O=C(O)CCCc1ccc(N(CCCl)CCCl)cc1`, the Potency entry is “inactive”. With `CNC(=O)Oc1cccc2ccccc12` the entry was “inactive”; with `CNC(=O)O/N=C/C(C)(C)S(C)=O` (stereo not given), “inactive”; with `CC(=O)/C=C/c1ccccc1`, “inactive”.

On to `C=CC(=O)OCCCCCC(C)C`, for which the Potency entry was “inactive”. With `O=[N+]([O-])c1cc([As](=O)(O)O)ccc1O` the entry was “inactive”; with `CN1C(=O)CCS(=O)(=O)C1c1ccc(Cl)cc1` (stereo not given), “inactive”. `N#Cc1ccccn1`: the Potency result was “inactive”. As for `O=[N+]([O-])c1ccc(Cl)c(Cl)c1`, the entry is “inactive”; as for `CN(C)C(=O)C(c1ccccc1)c1ccccc1`, “inactive”.

For `CCOP(=S)(OCC)Oc1cc(C)nc(C(C)C)n1`, the Potency entry was “inactive and 54.9 µM (active)”. With `C/C=C/c1ccc2c(c1)OCO2` the entry was “inactive”. `Nc1ncc([N+](=O)[O-])s1`: the Potency result was “inactive”. In the case of `O=C(O)C(Br)Br`, the Potency entry is “inactive”. With `COP(=S)(OC)SCN1C(=O)c2ccccc2C1=O` the entry was “inactive”; with `FC(F)(F)c1ccc(Cl)cc1`, “inactive”. Regarding `CCNc1nc(Cl)nc(NC(C)C)n1`, the Potency entry was “inactive”.
